A selection: hits, their analogues and other compounds. The true share with any hit is near 11%.
IMPase Li cell: cell-permeable IMPase inhibitors with lithium potentiation; CHO-M1 cells, IP1 TR-FRET (IP-One), carbachol + lithium; Potency, µM (doses to about 59.4 µM), inactives show at the top dose activity, negative = IMPase inhibition, hits mostly inhibitors; 0.35% of 210,000 active; active = well fitted inhibition curve with a large enough effect; inconclusive = small, poorly fitted or top-dose-only effect; inactive = no such curve, though single readings can be large or run the other way;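 note: IP1 builds up when IMPase is blocked and the TR-FRET signal falls; potency is the fitted concentration of half-maximal effect; plate controls were basal vehicle for no effect and high inhibitor control for full effect; nearly all actives have a fitted effect of over 50% in size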
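CHO cells stably expressing M1 receptor (2000/well, cultured 16–30 h) treated 30 min at 37C with compound plus low lithium. Cytosolic IP1 by TR-FRET (665/620 ratio and 620 channel) after 10 min lysis; AC50 by Hill fit.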
IMPase inh: membrane-permeable compound that blocks inositol monophosphatase | inhibition (IP1 accumulation), % at 46.1 µM | P97697 | CHO-M1 cells, IP1 accumulation, HTRF TR-FRET ratio | 120,000 tested, under 10 active; active = well fitted curve in the direction sought with a large enough effect in the signal ratio, not every such curve was filed as active; inconclusive = small, poorly fitted or top-dose-only effect, or a change in a side signal; inactive = no such curve, though single readings can be large or run the other way; the % refers to the signal ratio;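 note: cells stimulated with carbachol in lithium chloride buffer; plate controls were DMSO basal wells for no effect and reference inhibitor wells for full effect; higher means more IMPase inhibition seen as more IP1 and lower FRET ratio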
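Seeded CHO-M1 cells were dosed with compound at up to 46 uM, stimulated with carbachol for 30 min, then lysed in IP-One detection reagents. Higher IP1 lowers the TR-FRET signal.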
HPGD inh: inhibitors of human 15-hydroxyprostaglandin dehydrogenase (HPGD); P15428; purified HPGD, NADH fluorescence kinetic, PGE2 substrate; Potency, µM, inactives show at the highest dose activity change, negative = inhibition, hits mostly inhibitors; 4.3% of 150,000 active; note: potency is the fitted concentration of half-maximal effect
Target sequence (P15428 whole entry, looked up): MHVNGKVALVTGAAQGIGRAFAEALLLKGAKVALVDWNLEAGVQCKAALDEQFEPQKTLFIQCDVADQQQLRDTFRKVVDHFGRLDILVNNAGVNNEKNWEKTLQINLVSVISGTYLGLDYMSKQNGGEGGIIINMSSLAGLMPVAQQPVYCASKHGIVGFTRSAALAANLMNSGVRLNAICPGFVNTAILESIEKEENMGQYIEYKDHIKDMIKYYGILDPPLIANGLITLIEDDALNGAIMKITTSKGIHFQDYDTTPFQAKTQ
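20 nM HPGD preincubated 15 min at room temperature with compound in 50 mM Tris-HCl pH 8, 0.01% Tween 20. Started with 1 mM NAD+ and 30 uM prostaglandin E2; NADH fluorescence (360/450 nm) read 5 times over 30-s intervals, last minus first.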
ALDH1A1 block: ALDH1A1 (human) enzyme inhibition; Purified ALDH1A1, NADH fluorescence, propionaldehyde substrate; P00352; Potency, µM (series often up to 75.3 µM), inactives show top-dose activity, negative = inhibition, hits mostly inhibitors; 7.3% of 220,000 active;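 note: potency is the fitted concentration of half-maximal effect; plate controls were no enzyme wells and a reference inhibitor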
Target sequence (P00352 whole entry, looked up): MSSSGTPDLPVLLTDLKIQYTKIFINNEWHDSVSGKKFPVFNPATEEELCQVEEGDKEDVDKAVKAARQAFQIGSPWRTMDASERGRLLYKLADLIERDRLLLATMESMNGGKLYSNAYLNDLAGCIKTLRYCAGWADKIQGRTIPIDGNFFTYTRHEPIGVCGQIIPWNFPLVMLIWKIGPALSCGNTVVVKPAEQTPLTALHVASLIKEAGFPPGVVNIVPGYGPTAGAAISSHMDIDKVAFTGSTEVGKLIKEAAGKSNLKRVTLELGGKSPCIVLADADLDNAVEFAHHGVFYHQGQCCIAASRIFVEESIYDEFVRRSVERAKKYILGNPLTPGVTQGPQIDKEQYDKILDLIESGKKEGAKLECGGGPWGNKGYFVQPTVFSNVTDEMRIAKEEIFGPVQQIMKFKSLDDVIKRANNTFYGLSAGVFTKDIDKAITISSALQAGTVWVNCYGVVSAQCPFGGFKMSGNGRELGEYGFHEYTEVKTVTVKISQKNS
PNC assembly inh: blocks assembly of the perinucleolar compartment; PC3M PTB-GFP, PNC prevalence imaging, 16 h; hits give low values; activity change (PNC), negative = inhibition, % at 10 µM; 3.1% of 140,000 active;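 active = readout at or below -70, meaning at least 70% loss of cells showing the perinucleolar compartment, a nuclear body marking cancer cells; inconclusive = readout between -30 and a set limit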;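 note: plate controls were DMSO wells for no effect and camptothecin positive control wells for full effect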
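Compounds are pinned in duplicate onto adhered PC3M cells stably expressing GFP-tagged PTB and incubated 16 h at 37 C. Cells are then fixed, nuclei stained with Hoechst, and PNC-positive cells counted.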
* = called active by the depositor; ? = inconclusive; . = not tested or not shown; ! = not active in a repeat; [ ] = remark or other dose. Unless noted, calls come from the whole dose curve; as a rule, active = well fitted inhibition curve with a large enough effect (not every such curve was filed as active); inconclusive = small, poorly fitted or top-dose-only effect, or another doubt; inactive = no such curve, though single readings can be large or run the other way. Unless noted, % is set by controls: 0 for no effect and ±100 for the full control effect.

SMILES	IMPase Li cell	IMPase inh	HPGD inh	ALDH1A1 block	PNC assembly inh
O=S(=O)(Nc1ccc(S(=O)(=O)N2CCCCCC2)cc1)c1cccs1	28.4%[38.3 µM]	3.5	-8.8%	?	4.3
Cc1cc(C)c(C#N)c(SCS(=O)Cc2ccc(Cl)cc2)n1 (configuration not stated)	1.4%[38.3 µM]	9.5	-17.1%	?	9.9
Cc1cc(NC(=O)CSc2nnc(-c3ccc(Br)o3)n2Cc2ccccc2)no1	-0.5%[38.3 µM]	-8.6	-4.7%	?	17.2
CN1C(=O)CSc2ccc(NC(=O)NCCC3=CCCCC3)cc21	7.4%[38.3 µM]	6.7	-9.1%	7.94µM*	-17.3
CCSc1cc(C2C(C(=O)OC)=C(C)NC3=C2C(=O)CCC3)c(C)o1 (configuration not stated)	6.5%[38.3 µM]	-6.0	-19.5%	?	8.4
CCc1ccc2c(c1)c1nc(C)sc1n2CC(=O)OC	2.2%[38.3 µM]	10.4	-0.6%	-2.4%	?
CC(C)(C=O)C1=CC(=O)c2ccccc2C1=O	28.3%	?	7.08µM*	1.58µM*	-22.1
CC(=O)c1ccc(N2CCN(C(=S)Nc3ccccc3F)CC2)cc1	.	-6.4	.	?	2.7
CSc1nncc(/C(C)=N\Nc2ccccc2)n1	12.4%[38.3 µM]	3.7	-19.5%	?	-26.0
CCCCOc1ccc(-c2nnn(CC(=O)NCc3ccco3)n2)cc1	-5.7%[38.3 µM]	11.7	-11.9%	-3.8%	17.8
Nc1cc2nsnc2cc1Br	?	?	-16.0%	7.94µM*	34.5
O=C(NNc1c(Cl)cccc1Cl)c1cccs1	.	.	.	25.1µM*	.
CCOc1ccc2nc(NC(=O)C3CCCN(S(=O)(=O)c4cccc5nonc45)C3)sc2c1 (configuration not stated)	30.0%[38.3 µM]	-6.3	-14.6%	-11.3%	3.5
O=C(CC1CCCCC1)NCc1cn2ccsc2n1	-9.6%[38.3 µM]	4.6	22.4µM*	10.2%	6.5
CCOC(=O)c1cc(CC)sc1/N=C/C1C(=O)CCCC1=O	-3.9%	.	.	5.6%	.
O=C(c1ccc(CNS(=O)(=O)c2ccc(Br)cc2)cc1)N1CCCC1	8.0%	.	.	?	.
COC(=O)c1ccccc1NC(=O)C1CCCN(S(=O)(=O)c2ccc(F)cc2)C1 (configuration not stated)	12.5%	-5.9	-19.9%	-2.1%	-89.1*
O=C(CCc1ccccc1)NC(c1cccs1)c1cc(Cl)c2cccnc2c1O (configuration not stated)	4.7%	.	.	?	.
O=C(OCc1nnc(-c2ccccc2)o1)c1cc([N+](=O)[O-])ccc1Cl	1.6%	.	.	-5.9%	.
CCOc1ccc(S(=O)(=O)Nc2ccc(S(=O)(=O)N3CCCC3)cc2)cc1	24.1%[38.3 µM]	9.6	-7.2%	3.16µM*	33.8
COc1ccc(O)c(/C=N/c2sc(C)c(C)c2C#N)c1	17.3%[38.3 µM]	9.7	25.1µM*	10µM*	29.6
COC(=O)N1CCC2(CCN(C(=O)Nc3cccc(F)c3)CC2)CC1	6.0%	.	1.8%	12.4%	.
CCn1c(-c2ccccc2)c[nH]c1=S	-4.2%[38.3 µM]	0.0	-28.3%	28.2µM*	-28.6
C[C@@H]1C[C@H](OC(=O)[C@@H](O)c2ccccc2)CC(C)(C)N1C	8.8%	11.8[20.6 µM]	-7.8%	4.7%[20.9 µM]	.
N/C(CC(=O)Nc1cc(C(F)(F)F)ccc1Cl)=N\O	6.3%	.	-3.5%	28.2µM*!	.
SMILES	IMPase Li cell	IMPase inh	HPGD inh	ALDH1A1 block	PNC assembly inh
Cc1cc(C)n(C(=O)C(C)N2C(=O)c3ccccc3C2=O)n1 (configuration not stated)	2.4%[38.3 µM]	-0.4	-1.4%	-4.9%	-12.7
COc1ccc(/C=c2\sc3nc(=O)c(C)nn3c2=O)c(OC)c1	-4.7%	.	.	22.4µM*	.
O=c1cc(CSc2nnc(-c3ccccc3)o2)c2ccccc2[nH]1	7.0%	-6.7	7.94µM*	3.2%	11.7
Cc1c(C(=O)N/N=C/c2ccc(Cl)cc2)[nH]c2ccc(Cl)cc12	3.2%	0.9	-10.3%	1.1%	-112.3*
COc1c(Cl)cc(-c2noc(C)c2C(=O)NC(C)C)cc1Cl	5.5%	.	-3.5%	1.4%	55.9
Cc1nn(CCC(N)=S)c2nc(-c3cccs3)cc(C(F)(F)F)c12	-3.9%	-8.6	28.2µM*	12.6µM*	?
O=C(OCc1nnc(-c2ccccc2)o1)c1ccc2ccccc2n1	15.6%[38.3 µM]	10.6	25.1µM*	5.2%	2.5
COc1ccc2[nH]cc(CCNc3ncnc4ccc(-c5c(C)noc5C)cc34)c2c1	29.6%	.	.	?	.
CCC1(C)N(O)C(C)(C)C(c2ccc(F)cc2)=[N+]1[O-] (configuration not stated)	-1.7%	-7.4	-7.4%	7.8%	-100.0*
CCOC(=O)C1CCN(S(=O)(=O)c2ccc(-n3cnnn3)c(C)c2)CC1	-8.2%[38.3 µM]	2.7	-7.3%	-3.5%	-100.0*
COc1ccc([C@@H]2[C@H]3C(=O)N(c4cccc(C(F)(F)F)c4)C(=O)[C@H]3ON2C)cc1	3.8%[38.3 µM]	-3.2	-18.3%	14.1µM*	-13.8
CC(=O)c1ccc(NC(=O)Nc2ccc(NS(=O)(=O)c3ccc(C)cc3)cc2)cc1	.	8.2	.	?	1.6
Cc1csc(NC(=O)CSc2nnc3ncccn23)n1	.	11.7	.	15.1%	?
CN(c1ccccc1)S(=O)(=O)c1cccc(C(=O)NCCc2ccc(O)c(O)c2)c1	10.2%	.	.	28.2µM*	.
CCN(C(=O)c1cc2cccc(OC)c2oc1=O)c1ccccc1	15.1%[38.3 µM]	8.6	22.4µM*	-2.5%	23.0
COC(=O)c1sc(NC(=O)c2ccco2)nc1C	10µM*	-3.1	?	?	11.1
O=C(CSc1ncnc2ccccc12)NCCc1ccccc1	-12.3%	.	.	-0.1%	.
COc1ccc(NS(=O)(=O)c2cc(NC(=O)c3nc4nc(C)cc(C)n4n3)ccc2C)cc1	-2.2%	.	.	0.2%	.
CNC(=O)[C@@H]1O[C@@H](n2cnc3c(NCc4cccc(I)c4)ncnc32)[C@H](O)[C@@H]1O	.	1.4	.	.	.
CCOC(=O)c1ccc(N2C(=O)CC(Sc3nnc(C)s3)C2=O)cc1 (configuration not stated)	-15.2%[38.3 µM]	-3.2	28.2µM*	1µM*	-24.7
COc1ccc(/C(C)=N/N=C(\C)c2ccc(OC)cc2OC)c(OC)c1	-2.7%	.	0.7%	12.8%	6.9
COc1cc(/C=C2\SC(=S)NC2=O)ccc1OS(=O)(=O)c1ccccc1	27.5%	.	8.91µM*	6.31µM*	?
Cc1ccc(CNC(=O)c2ccc3c(=O)n(CC4CCCO4)c(=S)[nH]c3c2)cc1 (configuration not stated)	-11.3%[38.3 µM]	-5.8	-9.5%	?	12.1
CCCOc1ccc(Br)cc1/C=N/NC(=O)c1cc(OC)c(OC)c(OC)c1	3.6%	.	-10.7%	-3.6%	?
CC1CCN(C(=O)c2cc(F)c(F)cc2Cl)CC1	-0.6%	8.6	12.6µM*	2.8%	-100.0*
